Only some compounds are listed: those with a hit (about 2.8% of all), similar ones and a draw of the others.
MRP reversal = reversal of MRP1-mediated doxorubicin resistance, primary screen, H69AR cells, doxorubicin co-treatment. H69AR cells + 2 uM doxorubicin, CellTiter-Glo, 72 h. differential viability (reversal), % at 10 µM. actives 0.04% (n = 85,000). AID 602, 2007;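 active = viability drop by adding the cancer drug above about 55%, with treated viability meeting a 40% cutoff, limit read from the data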;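 also: viability without doxorubicin minus viability with 2 µM doxorubicin for each compound; larger differential means the compound sensitizes cells more to doxorubicin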
ERa coact inh = ERα–SRC-1 coactivator interaction inhibitors, primary screen, biochemical, TR-FRET, ERα LBD, estradiol-bound; TR-FRET ER-alpha LBD / SRC-1 peptide; inhibition, % at 25.6 µM; actives 1.7% (n = 86,000); AID 629, 2007; in the data active = inhibition above about 50%;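 also: 0% = receptor plus peptide control and 100% = peptide only without receptor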
Smad3 inh = Smad3/FoxH1 peptide binding inhibitors, primary screen, biochemical, TR-FRET; Mothers against decapentaplegic homolog 3 (Homo sapiens), P84022; TR-FRET Smad3/Dy647-FoxH1 peptide binding, europium anti-His; inhibition, % at 25 µM; actives 0.29% (n = 88,000);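 active = compounds that reduce the energy-transfer binding signal between the protein and its labelled peptide by more than half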;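 also: 0% = Smad3 plus labelled peptide maximal FRET and 100% = peptide-only background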
Target sequence (P84022 whole entry, looked up): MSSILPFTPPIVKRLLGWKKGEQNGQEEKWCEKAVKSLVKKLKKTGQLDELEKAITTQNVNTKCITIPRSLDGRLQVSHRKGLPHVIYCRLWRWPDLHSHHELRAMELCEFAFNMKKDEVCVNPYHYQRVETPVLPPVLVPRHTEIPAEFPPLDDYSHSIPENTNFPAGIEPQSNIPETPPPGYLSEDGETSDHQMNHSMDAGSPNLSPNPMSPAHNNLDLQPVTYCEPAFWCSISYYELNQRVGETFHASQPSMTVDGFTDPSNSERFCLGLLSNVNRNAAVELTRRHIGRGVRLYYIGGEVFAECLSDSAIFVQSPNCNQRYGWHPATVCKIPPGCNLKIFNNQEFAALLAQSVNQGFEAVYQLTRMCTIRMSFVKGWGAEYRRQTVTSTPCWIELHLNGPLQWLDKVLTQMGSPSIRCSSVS
MRP-1 activ = H69AR viability gain despite doxorubicin, primary screen, MRP-1 activator project, H69AR cells, CellTiter-Glo | viability rescue | viability increase, % at 10 µM | actives 0.61% (n = 140,000) | AID 799, 2007;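 active = viability gain under doxorubicin at or above a set limit, the compound median plus 3 SD, cut at about 4.7% in these data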;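 also: MRP-1 overexpressing cells given doxorubicin 25 µM after compound pretreatment; 18-22 h compound pretreatment then 72 h with doxorubicin before readout; 0% = doxorubicin-only wells and 100% = vehicle-treated cells without doxorubicin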
ERa coact pot = enhancers of ERα–SRC-1 coactivator binding, primary screen, biochemical, TR-FRET, ERα LBD, low estradiol; Estrogen receptor (Homo sapiens), P03372; TR-FRET ERalpha-LBD/SRC-Cy5 coactivator binding, 2 h; 100 = basal binding, no effect; coactivator binding (% of control), % at 25.6 µM; actives 1.3% (n = 86,000); in the data active = activity above about 200%;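 also: binding measured in presence of low estradiol as agonist stimulus; 0% = peptide alone without receptor and 100% = receptor with peptide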
ERb coact inh = inhibitors of ERβ-SRC1 coactivator interaction, primary screen, biochemical, TR-FRET, ERβ LBD, SRC-1 peptide | Estrogen receptor beta (Homo sapiens), Q92731 | TR-FRET ER-beta LBD / SRC1-Cy5 peptide binding; receptor agonist-loaded with 1 µM estradiol | inhibition, % at 25.6 µM | actives 1.3% (n = 86,000) | AID 633, 2007;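 active = compounds whose percent inhibition of the receptor-coactivator binding signal exceeds about 50% in the single-dose screen, limit read from the data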;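 also: 0% = receptor plus peptide wells without compound and 100% = peptide-only wells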
* = called active by the depositor; [ ] = dose if it differs, or a comment.

For CSc1nnc(-c2ccco2)c(-c2ccco2)n1 the results were MRP reversal -22.7, ERa coact inh 89.7*[fluorescence artefact?], Smad3 inh 28.2, MRP-1 activ -1.2, ERa coact pot 7.3 and ERb coact inh 91.3*[fluorescence artefact?].
Screening CC1CCc2c(sc(NC(=O)c3ccc(Cn4cc([N+](=O)[O-])cn4)o3)c2C#N)C1 (stereo not given) returned MRP reversal 12.9, ERa coact inh 60.9*, Smad3 inh -3.4, MRP-1 activ 2.9, ERa coact pot 69.8 and ERb coact inh 63.8*.
For Cn1c(=O)oc2ccc(C(=O)CSc3nnnn3-c3ccccc3)cc21 the results were MRP reversal 0.4, ERa coact inh 17.5, Smad3 inh -22.7, MRP-1 activ -3.1, ERa coact pot 283.6*[fluorescence artefact?] and ERb coact inh 11.2.
`COc1cc(C(=O)Nc2cnc(NC(=O)C(C)C)cc2C)cc(OC)c1OC` gave MRP reversal -7.9, ERa coact inh -6.4, Smad3 inh -2.0, MRP-1 activ -1.6, ERa coact pot 151.1 and ERb coact inh 51.8*.
O=C(O)c1cccc(Nc2nc(N3CCOCC3)nc(N3CCOCC3)n2)c1 was read as MRP reversal -3.8, ERa coact inh -4.4, Smad3 inh 17.1, MRP-1 activ -0.9, ERa coact pot 625.7*[fluorescence artefact?] and ERb coact inh -5.6.
`CCOC(=O)/C(=N\Nc1ccccc1Cl)N1CCN(Cc2ccccc2)CC1` gave MRP-1 activ 5.1*.
Screening O=C(COC(=O)c1cccc(S(=O)(=O)N2CCc3ccccc3C2)c1)NCc1ccco1 returned MRP reversal 7.0, ERa coact inh 64.9*, Smad3 inh 6.3, MRP-1 activ -1.0, ERa coact pot 70.8 and ERb coact inh 53.0*.
O=C(COC(=O)CCCOc1ccc(Cl)cc1Cl)Nc1cccc(Cl)c1 was read as MRP-1 activ -2.0.
For O=C(Nc1nc2c(s1)CN(Cc1ccccc1)CC2)c1cccc(S(=O)(=O)N2CCc3ccccc32)c1 the results were MRP reversal 11.8, ERa coact inh -6.1, Smad3 inh 25.0, MRP-1 activ -3.7, ERa coact pot 499.9*[fluorescence artefact?] and ERb coact inh -3.9.
Nc1c(S(=O)(=O)O)cc(Nc2cccc(S(N)(=O)=O)c2)c2c1C(=O)c1ccccc1C2=O was read as Smad3 inh 29.5.
CC1=CC(C)(C)Nc2ccc(C)cc21 was read as MRP reversal 14.6, ERa coact inh 3.1, Smad3 inh 73.0*, MRP-1 activ -1.1, ERa coact pot 121.4 and ERb coact inh -1.5.
`O=c1ccnc(SCc2ccc(Cl)cc2)[nH]1` gave Smad3 inh -8.1.
`COc1ccc(Cl)cc1NC(=O)CSc1ncnc2c1oc1ccccc12` gave MRP reversal 22.2, ERa coact inh 37.8, Smad3 inh 2.3, MRP-1 activ -4.4, ERa coact pot 229.8* and ERb coact inh 15.9.
CC(C)Oc1cccc(C(=O)NC(=S)NCc2cccnc2)c1 was read as MRP-1 activ 0.1.
For Cc1cc(S(=O)(=O)NCc2cccnc2)ccc1-n1cnnn1 the results were MRP reversal 4.3, ERa coact inh -2.0, Smad3 inh -8.2, MRP-1 activ -1.6, ERa coact pot 99.9 and ERb coact inh 6.1.
Clc1ccc2c(NC3CCC(N4CCCCC4)CC3)ccnc2c1 (stereo not given) was read as Smad3 inh 0.9.
`O=C(NCCc1ccncc1)Nc1ccccc1Cl` gave MRP reversal 4.0, ERa coact inh -0.8, Smad3 inh 3.2, MRP-1 activ -1.3, ERa coact pot 130.0 and ERb coact inh -4.1.
COc1cc(COCC(O)CN2CCOCC2)cc(OC)c1OC (stereo not given) was read as MRP reversal 1.8, ERa coact inh -6.7, Smad3 inh 0.4, MRP-1 activ -0.6, ERa coact pot 116.2 and ERb coact inh -4.8.
Screening O=C(Nc1cccc(-c2cn3cccnc3n2)c1)c1ccco1 returned MRP reversal -7.8, ERa coact inh -5.7, Smad3 inh 2.4, MRP-1 activ -2.1, ERa coact pot 94.9 and ERb coact inh 4.8.
For O=C(Nc1nc(-c2ccc(S(=O)(=O)N3CCCCCC3)cc2)cs1)c1ccccc1 the results were MRP reversal -3.2, ERa coact inh -10.0, Smad3 inh 0.4, MRP-1 activ -0.7, ERa coact pot 696.4*[fluorescence artefact?] and ERb coact inh -4.3.
`Cc1ccccc1Cn1c(=O)n(-c2ccccc2)c(=O)c2ccc(C(=O)NCc3ccco3)cc21` gave MRP-1 activ -3.8.
COc1ccc(N2Cc3cccc(C(=O)O)c3C2=O)cc1 was read as MRP reversal 6.6, ERa coact inh 64.1*, Smad3 inh 8.4, MRP-1 activ -0.2, ERa coact pot 35.6 and ERb coact inh 64.9*.
For Cc1ccc(OCCN2C(=O)OC(C)(C)C2(C)O)cc1 (stereo not given) the results were MRP reversal -8.0, ERa coact inh -3.4, Smad3 inh -4.7, MRP-1 activ 0.7, ERa coact pot 110.2 and ERb coact inh -6.2.
For O=c1oc2ccccc2n1CCn1c2ccccc2c2nc3ccccc3nc21 the results were MRP reversal -12.9, ERa coact inh 77.0*, Smad3 inh 1.7, MRP-1 activ -0.7, ERa coact pot 146.4 and ERb coact inh 48.5.
CCOC(=O)CN(Cc1sccc1C)C(=O)Nc1ccc(OC)cc1OC was read as MRP-1 activ -0.8.
`O=C(O)C[C@H]1OCC=C2C[N+]3([O-])CC[C@@]45c6ccccc6N[C@@H]4[C@@H]1[C@@H]2C[C@H]53` (stereo not given in full) gave Smad3 inh 0.6.
For CO[C@@H]1/C=C\O[C@@]2(C)Oc3c(C)c(O)c4c(c3C2=O)C(=N[C@H]2CC[C@H](O)O[C@@H]2C)C=C(NC(=O)/C(C)=C\C(=O)[C@@H]2C[C@H]2[C@@H](O)[C@H](C)[C@@H](O)[C@H](C)[C@H](OC(C)=O)[C@@H]1C)C4=O the results were Smad3 inh 9.3.
For CSCC[C@H](NC(=O)COc1ccc(Cl)cc1)c1nc2ccccc2[nH]1 the results were MRP-1 activ -3.0.
